Source: PubChem BioAssay AID624330 (Southern Research Specialized Biocontainment Screening …, 2012)
The whole screen tested about 340,000 compounds, of which about 2,100 (0.62%) were called active.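 Rule for the calls: active = first-screen hits whose inhibition reached a set limit at any dose in the follow-up dose series; inconclusive = inhibition above the set first-screen limit but never retested; inactive = the rest.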 These entries were drawn from the full list. Measured potencies and affinities stand elsewhere.

What follows are compounds tested against Rac GTPase-activating protein 1 (Homo sapiens) (UniProt Q9H0H5) (assay: MgcRacGAP GTPase-activating activity inhibitors, confirmation, biochemical, ADP Hunter fluorescence, primary and confirmatory (AID 624330;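 note: fluorescence reports GDP produced by GAP-driven GTP hydrolysis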)). Conditions: MgcRacGAP-stimulated Rac1 GTP hydrolysis, at 30 µM, stronger effect = higher value, GST-tagged Rac1 F28L mutant substrate.
Sequence of Rac GTPase-activating protein 1 (Homo sapiens) (Q9H0H5 whole entry, looked up): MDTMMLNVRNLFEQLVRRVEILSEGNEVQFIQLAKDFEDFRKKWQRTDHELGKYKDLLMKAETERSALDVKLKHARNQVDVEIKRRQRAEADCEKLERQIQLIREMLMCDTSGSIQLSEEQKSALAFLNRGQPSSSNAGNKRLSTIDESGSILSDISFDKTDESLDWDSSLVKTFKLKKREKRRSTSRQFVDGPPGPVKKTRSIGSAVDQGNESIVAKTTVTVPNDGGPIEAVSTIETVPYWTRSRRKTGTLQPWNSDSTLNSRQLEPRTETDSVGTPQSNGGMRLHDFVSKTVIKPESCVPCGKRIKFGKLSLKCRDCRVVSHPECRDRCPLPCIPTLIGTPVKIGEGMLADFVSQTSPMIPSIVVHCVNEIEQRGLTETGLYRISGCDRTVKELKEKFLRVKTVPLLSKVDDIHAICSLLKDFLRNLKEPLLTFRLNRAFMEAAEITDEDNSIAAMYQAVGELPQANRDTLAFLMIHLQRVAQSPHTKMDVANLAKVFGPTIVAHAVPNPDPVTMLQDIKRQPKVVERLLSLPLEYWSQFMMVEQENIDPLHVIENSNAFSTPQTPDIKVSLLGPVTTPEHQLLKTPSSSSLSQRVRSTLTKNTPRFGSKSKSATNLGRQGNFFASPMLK

inhibition, inactive:
O=C(NCCC1=CCCCC1)C(=O)c1c[nH]c2ccccc12 1.95%
Cc1ccc(S(=O)(=O)[N-]c2nc3ccccc3nc2-[n+]2cc(C)cc(C)c2)cc1 9.42%
COc1ccccc1Oc1nnnn1-c1ccc(C(N)=O)cc1 2.99%
CCn1cc(/C=C(\NC(=O)c2ccccc2F)C(=O)N2CCN(C)CC2)c2ccccc21 19%
C[C@@H]1CN(S(=O)C(C)(C)C)[C@@H](CCO)/C1=C\CCO (stereo not given in full) 8.46%
Cc1cc(NC(=O)c2ccccc2)no1 5.35%
Cc1ccc2c(Cl)c(C(=O)Nc3cc(C)on3)sc2c1 4.78%
Cc1ccc(S(=O)(=O)c2c(COC(=O)c3ccccc3Cl)c(-c3ccccc3)nn2C)cc1 4.7%
Cc1nc2ccc(NC(=O)CCS(=O)(=O)c3ccc(Cl)cc3)cc2s1 -5.04%
CC(C)CC1NC(=O)N(CC(=O)Nc2ccc3c(c2)CCC3)C1=O (stereo not given) 9.25%
O=C(NCCS(=O)(=O)c1ccc(Cl)cc1)c1ccc(F)cc1 2.29%
Cc1c(C(=O)Nc2ccc(S(=O)(=O)Nc3ncccn3)cc2)oc2ccc(F)cc12 -2.01%
O=C(O)C1CCN(Cc2cccnc2)CC1 2.37%
CC1CCCCN1Cc1ccc(N(C)C)cc1 (stereo not given) 9.51%
CC1CCCCN1Cc1ccc(N)cc1 (stereo not given) 5.78%
O=S1(=O)CCN(Cc2cccnc2)CC1 0.02%
COc1ccc(CN(CCc2ccccc2)Cc2ccccc2)cc1OC 28.5%
O=C(O)CSc1nnc(SCc2cccc3ccccc23)s1 4.86%
CCN(CC)C(=O)CSc1nc2c(sc(=S)n2CC)c(=O)n1-c1ccccc1 2.69%
Cc1ccc(N2C(=O)NC3(CCCCC3)C2=O)cc1 8.08%
COc1ccc(N2C(=O)NC(=O)C2=O)cc1 6.21%
COC(=O)[C@@]12CCCN1[C@H](c1ccc(-c3ccc(Cl)c(Cl)c3)cc1)[C@H]1C(=O)N(C)C(=O)[C@H]12 -9.75%
O=C(CN1CCc2ccccc2C1)Nc1ccccc1F 8.8%
Cc1cnc(NC(=O)[C@H](C)N2C(=O)C3CCCCC3C2=O)s1 (stereo not given in full) 1.01%
O=C(CN1CCc2ccccc2C1)Nc1ccccc1Cl 9.11%
CC(=O)c1ccc(N2CCN(C(C)C(=O)Nc3ccc4c(c3)OCCO4)CC2)cc1 (stereo not given) -0.86%
Cc1ccc(NC(=O)C(C)N2CCCC2)cc1Cl (stereo not given) 13.2%
CN1CCN(CCC(=O)Nc2ccc(F)c(F)c2)CC1 2.01%
Cc1cnc(NC(=O)C(C)N2C(=O)C3CC=CCC3C2=O)s1 (stereo not given) 5.83%
CC(C(=O)Nc1ccc2c(c1)OCO2)N1CCC(N2CCCCC2)CC1 (stereo not given) 26%
